For part of these data: Results with a measured potency or affinity are listed apart. Active and inactive are the calls of the source.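 Rule for the calls, unless noted: active = dose curve with midpoint inside tested range, moderate steepness, plateau gap beyond fit error, low compound glow and bead-link interference; inactive = the rest.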
How the values were obtained:
[1] = biological target: Cell division control protein 42 homolog (Homo sapiens) (UniProt P60953); experiment: activated mutant Cdc42 GTP-binding inhibitors, dose response, biochemical, multiplex bead flow cytometry, Bodipy-FL-GTP (AID 1333;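 active = fitted half-maximal concentration within the tested dose range, moderate curve steepness, a statistically real signal drop, and little compound fluorescence or tag-binding interference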)
[2] = biological target: Cell division control protein 42 homolog (Homo sapiens) (UniProt P60953); experiment: wildtype Cdc42 GTP-binding inhibitors, dose response, biochemical, multiplex bead flow cytometry, Bodipy-FL-GTP (AID 1334;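 active = fitted half-maximal concentration within the tested range, moderate curve steepness, significant signal drop, and little compound fluorescence or bead-linkage interference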); details: bead-based flow cytometry, Bodipy-FL-GTP binding to GST-Cdc42; at 100 µM (top of the series) unless noted
[3] = biological target: GTPase HRas (Homo sapiens) (UniProt P01112); experiment: inhibitors of GTP binding to wildtype Ras, dose response, biochemical, multiplex bead flow cytometry (AID 1335;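 active = fitted half-maximal concentration within 10 nM to 100 µM, steepness 0.5 to 2, significant signal drop, low assay interference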); details: bead-based flow cytometry, Bodipy-GTP binding to GST-Ras; at 100 µM (top of the series) unless noted
[4] = system: Ras-related protein Rab-7a (dog), GTP binding; experiment: Rab7 GTP binding inhibitors, potency, dose response, biochemical, wildtype, multiplex bead flow cytometry (AID 1336; call rule not given here)
[5] = biological target: Ras-related C3 botulinum toxin substrate 1 (Homo sapiens) (UniProt P63000); experiment: wildtype Rac1 GTP binding inhibitors, dose response, biochemical, multiplex bead flow cytometry (AID 1340); details: GST-Rac1 beads, Bodipy-FL-GTP binding; at 100 µM (top of the series) unless noted
[6] = biological target: GTPase HRas (Homo sapiens) (UniProt P01112); experiment: activated Ras mutant GTP binding inhibitors, dose response, biochemical, multiplex bead flow cytometry (AID 1341;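 active = dose-response curve with midpoint inside the tested range, moderate steepness, significant amplitude and little compound fluorescence or bead-attachment interference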;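 note: GST-tagged constitutively activated Ras mutant immobilized on beads and multiplexed with other GTPases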)

Chain of Cell division control protein 42 homolog (Homo sapiens) (P60953 whole entry, looked up): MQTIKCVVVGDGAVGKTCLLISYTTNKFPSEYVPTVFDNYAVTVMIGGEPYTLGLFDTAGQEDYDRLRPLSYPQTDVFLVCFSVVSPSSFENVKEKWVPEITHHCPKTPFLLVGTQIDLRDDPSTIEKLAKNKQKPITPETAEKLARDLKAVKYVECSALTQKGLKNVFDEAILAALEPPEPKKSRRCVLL
Chain of GTPase HRas (Homo sapiens) (P01112 whole entry, looked up): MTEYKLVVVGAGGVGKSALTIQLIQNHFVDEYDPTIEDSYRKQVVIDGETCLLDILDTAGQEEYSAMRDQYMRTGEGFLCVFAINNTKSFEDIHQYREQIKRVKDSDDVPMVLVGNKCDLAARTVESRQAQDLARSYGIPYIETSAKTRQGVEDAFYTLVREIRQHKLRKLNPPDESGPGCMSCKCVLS

| SMILES | outcome [1] | fluorescence, percent of control (lower = inhibition) [2] | GTP binding, percent of control [3] | outcome [4] | GTP binding signal, raw median fluorescence (lower = inhibition) (MCF (arbitrary fluorescence units)) [5] | outcome [6] |
| --- | --- | --- | --- | --- | --- | --- |
| O=C(C#Cc1ccccn1)c1ccc([N+](=O)[O-])cc1 | inactive | 51% | 162% | inactive | 56.2 | inactive |
| CNc1ncc(C(=O)c2ccc(Br)cc2)s1 | inactive | 37.3% | 85.2% | inactive | 277 | inactive |
| C/C(=N\Nc1ccc(S(N)(=O)=O)cc1[N+](=O)[O-])c1ccc2c(c1)OCO2 | inactive | 36.3% | 79.8% | inactive | 220 | inactive |
| c1ccc2[nH]c3cc4ncnc4cc3nc2c1 | inactive | 31.7% | 70.1% | inactive | 189 | inactive |
| O=C1C2CC=CCC2C(=O)N1c1ncn[nH]1 (stereo unspecified) | inactive | 97.2% | 161% | inactive | 189 | inactive |
| NS(=O)(=O)c1ccc(Nc2nc(-c3ccc(O)cc3O)cs2)cc1 | inactive | 25.1% | 67.8% | inactive | 152 | inactive |
| COc1ccc(CNCc2ccc(C(=O)O)s2)cc1 | inactive | 64.9% | 89.4% | inactive | 33.5 | inactive |
| S=C(Nc1ccc(Oc2ccccc2)cc1)NC1CCCCCC1 | inactive | 28% | 87.3% | inactive | 300 | inactive |
| O=S(=O)(Nc1ncn[nH]1)c1ccc2ccccc2c1 | inactive | 62.3% | 70.5% | inactive | 224 | inactive |
| CCN(CC)c1ccc(/C=C(\C#N)c2nc(-c3cccs3)c(NC(C)=O)s2)cc1 | inactive | 99.5% | 114% | inactive | 0 | inactive |
| O=S(=O)(Nc1cccc(-c2cn3cccnc3n2)c1)c1ccc(F)cc1 | inactive | 36.5% | 46% | inactive | 0 | inactive |
| O=[N+]([O-])c1ccc2c(c1)c(-c1ccccc1)nc1nncn12 | inactive | 31.3% | 72.1% | inactive | 203 | inactive |
| Cn1ncc(C(N)=O)c1NC(=S)NC(=O)c1ccc(Br)o1 | inactive | 36.5% | 76.4% | inactive | 170 | inactive |
| O=c1[nH]c(N/N=C/c2ccc(O)cc2)nc2ccccc12 | inactive | 31.4% | 71% | inactive | 259 | inactive |
| O=C(O)c1ccc(COc2ccc(F)cc2)o1 | inactive | 61.2% | 87.5% | inactive | 35 | inactive |
| COc1ccc(-c2cc(C(F)(F)F)c3c(n2)sc2c(O)cc(=O)[nH]c23)c(OC)c1 | inactive | 38.1% | 76.3% | inactive | 162 | inactive |

Source: PubChem BioAssay
